{
  "source": "PubChem BioAssay AID624273",
  "about": "(Broad Institute, 2012)",
  "note": "In all, about 1,000 compounds went through this assay and about 230 (23%) were called active. Not shown: some 1% with an inconclusive outcome. No rule for the calls is given here. The list shows a part of the results. Entries with a potency or affinity are not part of this list.",
  "data": [
    {"biological_target": "Long-chain-fatty-acid--AMP ligase FadD28 (Mycobacterium tuberculosis (strain ATCC 25618 / H37Rv)) (UniProt P9WQ59)", "sequence (P9WQ59 whole entry, looked up)": "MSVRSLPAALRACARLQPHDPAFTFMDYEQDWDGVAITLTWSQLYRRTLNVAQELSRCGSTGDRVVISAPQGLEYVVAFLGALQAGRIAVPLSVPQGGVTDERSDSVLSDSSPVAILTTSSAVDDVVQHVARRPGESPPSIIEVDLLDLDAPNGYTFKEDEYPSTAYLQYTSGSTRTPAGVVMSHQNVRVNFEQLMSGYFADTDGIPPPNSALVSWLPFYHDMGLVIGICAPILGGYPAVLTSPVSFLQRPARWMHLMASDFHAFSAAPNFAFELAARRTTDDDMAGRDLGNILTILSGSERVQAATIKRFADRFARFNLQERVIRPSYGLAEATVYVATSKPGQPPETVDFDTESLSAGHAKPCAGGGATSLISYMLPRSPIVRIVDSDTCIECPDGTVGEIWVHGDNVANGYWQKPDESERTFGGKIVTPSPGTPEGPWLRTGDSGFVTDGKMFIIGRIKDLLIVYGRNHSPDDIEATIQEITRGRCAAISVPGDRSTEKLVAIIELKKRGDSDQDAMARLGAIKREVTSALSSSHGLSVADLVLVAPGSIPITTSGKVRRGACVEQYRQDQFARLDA", "assay": "inhibitors of FadD28 bisubstrate probe binding, dose response, biochemical, fluorescence polarization, cherry-pick (AID 624273)", "details": "series mostly up to 50 µM; activity change, negative = inhibition: at the top concentration", "values": [
      {"smiles": "O=C(c1cc(COc2ccc3c(c2)CCCC3)on1)N1CCCC1", "activity change, negative = inhibition": "-13.7% (inactive)"},
      {"smiles": "O=C(c1cccc(C(F)(F)F)c1)N1CCN(CCc2ccccc2)CC1", "activity change, negative = inhibition": "3.31% (inactive)"},
      {"smiles": "Cc1[nH]n(-c2ccc(Cl)cc2)c(=O)c1C=Nc1ccc(S(=O)(=O)N2CCOCC2)cc1", "activity change, negative = inhibition": "-0.291% (inactive)"},
      {"smiles": "O=C(Cn1cc(S(=O)(=O)Cc2cccc([N+](=O)[O-])c2)c2ccccc21)N1CCOCC1", "activity change, negative = inhibition": "-3.46% (inactive)"},
      {"smiles": "COC(=O)c1cc(S(=O)(=O)Nc2ccsc2C(=O)OC)oc1C", "activity change, negative = inhibition": "-7.11% (inactive)"},
      {"smiles": "Cc1nnc(SCC(=O)Nc2ccc(F)cc2)n(N)c1=O", "activity change, negative = inhibition": "-5.63% (inactive)"},
      {"smiles": "O=C1/C(=C/c2ccco2)SC(=S)N1CCC(=O)N1CCCCC1CCO", "note": "(centres undefined)", "activity change, negative = inhibition": "-10.4% (inactive)"},
      {"smiles": "N#Cc1ccccc1NC(=O)CNc1ccc(Cl)c(C(F)(F)F)c1", "activity change, negative = inhibition": "-2.52% (inactive)"},
      {"smiles": "COc1cc2c(cc1OC)C(=O)C(Br)CC2", "note": "(centres undefined)", "activity change, negative = inhibition": "-9.76% (inactive)"},
      {"smiles": "O=C(O)CSC(C(=O)Nc1ccc(C(F)(F)F)cc1)c1ccccc1", "note": "(centres undefined)", "activity change, negative = inhibition": "-8.44% (inactive)"},
      {"smiles": "COCc1[nH][nH]c(=O)c1C=Nc1ccc(C(F)(F)F)cc1", "activity change, negative = inhibition": "-12.3% (inactive)"},
      {"smiles": "NS(=O)(=O)c1ccc(NC(=O)c2ccc3c(c2)OCO3)cc1", "activity change, negative = inhibition": "-3.68% (inactive)"},
      {"smiles": "Cc1nonc1C(=O)N/N=C/c1ccc([N+](=O)[O-])o1", "activity change, negative = inhibition": "-12.6% (inactive)"},
      {"smiles": "COC(=O)[C@]1(Cc2ccccc2)N[C@H](CN(C)S(=O)(=O)c2ccc(-c3ccccc3)cc2)[C@@H]2C(=O)N(C)C(=O)[C@@H]21", "activity change, negative = inhibition": "-27.4% (inactive)"},
      {"smiles": "COc1cccc(CN(C)C(=O)CC2C(=O)NCCN2C2Cc3ccccc3C2)c1", "note": "(centres undefined)", "activity change, negative = inhibition": "1.96% (inactive)"},
      {"smiles": "COc1cc(/C=C/c2ccc3cccc(O)c3n2)cc(OC)c1OC", "activity change, negative = inhibition": "-5.24% (inactive)"},
      {"smiles": "Cc1ccn2c(Nc3ccccc3C)c(-c3ccccn3)nc2c1", "activity change, negative = inhibition": "-4.56% (inactive)"},
      {"smiles": "Cc1nn(Cc2ccc(F)cc2)c2sc(C(=O)Nc3ccccc3N3CCOCC3)cc12", "activity change, negative = inhibition": "-3.07% (inactive)"},
      {"smiles": "O=C1CCCC(=NNC(=O)c2cc3ccccc3cc2O)C1", "activity change, negative = inhibition": "3.46% (inactive)"},
      {"smiles": "O=C(O)CCC(=O)Nc1ccc(C(=O)OCC(=O)c2ccc(Cl)cc2)cc1", "activity change, negative = inhibition": "-18.5% (inactive)"},
      {"smiles": "O=C(Nc1cccc([N+](=O)[O-])c1)NC1CCCCCCC1", "activity change, negative = inhibition": "-11.6% (inactive)"},
      {"smiles": "Cn1nc(CC(=O)NC2CCCCCCCCCCC2)c2ccccc2c1=O", "activity change, negative = inhibition": "-3.2% (inactive)"},
      {"smiles": "O=C(COC(=O)c1nc(Cl)ccc1Cl)NCc1ccccc1", "activity change, negative = inhibition": "-10.5% (inactive)"},
      {"smiles": "FC(F)Sc1ccc(NC(=S)NCc2ccccc2)cc1", "activity change, negative = inhibition": "-12.6% (inactive)"},
      {"smiles": "CCCC(C(=O)NCCC(C)C)N(Cc1ccccc1)C(=O)c1snc(C(N)=O)c1N", "note": "(centres undefined)", "activity change, negative = inhibition": "-8.21% (inactive)"},
      {"smiles": "O=S(=O)(CCN1CCN(c2ccccc2O)CC1)c1cc(Cl)ccc1Cl", "activity change, negative = inhibition": "-5.55% (inactive)"},
      {"smiles": "COc1ccc(NC(=O)Nc2ccc3c(c2)C(=O)N([C@@H](C)CO)C[C@@H](C)[C@@H](CN(C)S(=O)(=O)c2cccs2)O3)cc1", "activity change, negative = inhibition": "-15.6% (inactive)"},
      {"smiles": "CCN(CC)c1ccc(NC(=O)Nc2ccc(C(C)=O)cc2)cc1", "activity change, negative = inhibition": "-9.89% (inactive)"},
      {"smiles": "O=C(NN=Cc1ccc(N(CCCl)CCCl)cc1)c1cccnc1", "activity change, negative = inhibition": "-10.7% (inactive)"},
      {"smiles": "COc1ccc(Cl)cc1C(=O)Nn1c(-c2cccs2)nc2ccccc2c1=O", "activity change, negative = inhibition": "-10.4% (inactive)"},
      {"smiles": "O=C(Nc1ccc(F)cc1F)NC1CCCCCCC1", "activity change, negative = inhibition": "-10.6% (inactive)"},
      {"smiles": "CCOc1ccc(N=C2SC(C(=O)Nc3ccccc3C#N)C(N)=C2C(=O)Nc2ccc(Cl)cc2)cc1", "note": "(centres undefined)", "activity change, negative = inhibition": "-2.7% (inactive)"},
      {"smiles": "CCOc1ccc(NC(=O)Cn2sc3nc(C)cc(C)c3c2=O)cc1", "activity change, negative = inhibition": "1.98% (inactive)"},
      {"smiles": "c1ccc(-c2cc(-c3ccccc3)on2)cc1", "activity change, negative = inhibition": "-4.78% (inactive)"},
      {"smiles": "CCCCC(=O)Nc1cc([N+](=O)[O-])ccc1Cl", "activity change, negative = inhibition": "-3.25% (inactive)"},
      {"smiles": "N#Cc1ccc(NCCc2ccccn2)c([N+](=O)[O-])c1", "activity change, negative = inhibition": "-4.35% (inactive)"},
      {"smiles": "CCS(=O)(=O)c1ncc(Cl)c(C(=O)Nc2ccc(S(=O)(=O)N3CCC(C)CC3)cc2)n1", "activity change, negative = inhibition": "-3.68% (inactive)"},
      {"smiles": "CC12CCC(C(=O)NCCCn3ccnc3)(OC1=O)C2(C)C", "note": "(centres undefined)", "activity change, negative = inhibition": "0.92% (inactive)"},
      {"smiles": "c1ccc2cc(OCCCn3ccnc3)ccc2c1", "activity change, negative = inhibition": "4.08% (inactive)"},
      {"smiles": "Cc1nn(CC(=O)NCc2ccco2)c(C)c1[N+](=O)[O-]", "activity change, negative = inhibition": "-5.9% (inactive)"},
      {"smiles": "CC(C)(C)c1ccc(Cn2nnc3c(=O)[nH]c(C4CCCN(C(=O)c5cccs5)C4)nc32)cc1", "note": "(centres undefined)", "activity change, negative = inhibition": "1.02% (inactive)"},
      {"smiles": "COc1ccc(N=C2NC(=O)/C(=C\\C=C\\c3ccco3)S2)cc1", "activity change, negative = inhibition": "-9.1% (inactive)"},
      {"smiles": "COc1ccc(C(C)=O)cc1COC(=O)c1cnc(C)cn1", "activity change, negative = inhibition": "-0.706% (inactive)"},
      {"smiles": "CCN(C(=O)c1cc(OC)c(OC)c(OC)c1)C1CCCCC1", "activity change, negative = inhibition": "-8.5% (inactive)"},
      {"smiles": "CCc1cccc2c(C(=O)COC(=O)c3ccccc3)c[nH]c12", "activity change, negative = inhibition": "-7.51% (inactive)"},
      {"smiles": "CCc1cccc2c(C(=O)COC(=O)[C@@H]3CC(O)CN3S(=O)(=O)c3ccccc3[N+](=O)[O-])c[nH]c12", "note": "(some centres undefined)", "activity change, negative = inhibition": "-1.47% (inactive)"},
      {"smiles": "O=C(c1cc2cc(Br)ccc2oc1=O)N1CCCC1", "activity change, negative = inhibition": "-5.4% (inactive)"},
      {"smiles": "CC(C)CCOc1ccc(C(=O)N2CCCC2C(=O)O)cc1", "note": "(centres undefined)", "activity change, negative = inhibition": "-7.21% (inactive)"},
      {"smiles": "C[C@@H]1CN([C@H](C)CO)C(=O)c2cc(NC(=O)Nc3ccc(C(F)(F)F)cc3)ccc2O[C@H]1CN(C)S(=O)(=O)c1cccs1", "activity change, negative = inhibition": "-6.05% (inactive)"},
      {"smiles": "Cc1ccc(S(=O)(=O)Nc2ccc(O)c3ccccc23)c(C)c1", "activity change, negative = inhibition": "-15.6% (inactive)"},
      {"smiles": "Cc1noc(/C=C/N(C)C)c1S(=O)(=O)N1CCCC(C(=O)NC2CCCCC2C)C1", "note": "(centres undefined)", "activity change, negative = inhibition": "-7.62% (inactive)"},
      {"smiles": "CCOC(=O)c1cccc(P(=O)(C(C)(C)C)C(C)(C)C)c1", "activity change, negative = inhibition": "1.89% (inactive)"},
      {"smiles": "C=CC(COCc1ccccc1)N(C(=O)OC(C)(C)C)S(=O)(=O)c1ccccc1Br", "note": "(centres undefined)", "activity change, negative = inhibition": "0.184% (inactive)"},
      {"smiles": "C=CCC12C=C(OC)C(=O)OC(OC)(C1O)[C@H](c1ccc3c(c1)OCO3)[C@H]2C", "note": "(some centres undefined)", "activity change, negative = inhibition": "-8.23% (inactive)"},
      {"smiles": "CCC1(CC)NC(=O)N(CC(=O)Nc2ccc(OCc3ccccc3)cc2)C1=O", "activity change, negative = inhibition": "-6.91% (inactive)"},
      {"smiles": "Cc1ccc(S(=O)(=O)NCC(=O)OCC(=O)N2CCN(C(=O)c3ccco3)CC2)cc1C", "activity change, negative = inhibition": "-6.55% (inactive)"},
      {"smiles": "CCc1cc(C(=O)O)c(NC(=O)C(c2ccccc2)c2ccccc2)s1", "activity change, negative = inhibition": "-0.982% (inactive)"},
      {"smiles": "CN1c2ccsc2C(O)=C(C(=S)Nc2ccc(F)c(Cl)c2)S1(=O)=O", "activity change, negative = inhibition": "-7.32% (inactive)"},
      {"smiles": "CC1(C)Cc2ccccc2C(=NCCCC(=O)O)N1", "activity change, negative = inhibition": "-2.17% (inactive)"},
      {"smiles": "Oc1c(Cl)cc(Cl)cc1/C=N/NC(=S)NC1CC2C=CC1C2", "note": "(centres undefined)", "activity change, negative = inhibition": "-13.8% (inactive)"},
      {"smiles": "CCCSc1ncc(Cl)c(C(=O)Nc2ccc(S(=O)(=O)N3CC(C)OC(C)C3)cc2)n1", "note": "(centres undefined)", "activity change, negative = inhibition": "-0.797% (inactive)"},
      {"smiles": "C=CCC[C@@H](Cc1ccc(F)cc1)C(=O)OC[C@@H](NC(=O)[C@@H](CC=C)CC(=O)N(CCO)Cc1ccccc1)c1ccccc1", "activity change, negative = inhibition": "2.84% (inactive)"},
      {"smiles": "O=C(Nc1ccccc1F)NC1CCCCCCC1", "activity change, negative = inhibition": "-18.2% (inactive)"},
      {"smiles": "COC(=O)CN(c1ccc(OC)cc1)S(=O)(=O)c1ccc(OC)c(OC)c1", "activity change, negative = inhibition": "0.952% (inactive)"},
      {"smiles": "COC(=O)C1=C(c2ccc3ccccc3c2)C[C@@H]2CC[C@H]1N2C(=O)N1CCC(O)CC1", "activity change, negative = inhibition": "-1.57% (inactive)"},
      {"smiles": "N=c1c(C(=O)NCc2ccco2)cc2c(=O)n3ccccc3nc2n1Cc1ccccc1", "activity change, negative = inhibition": "-1.35% (inactive)"},
      {"smiles": "COC(=O)CCC(=O)N1CCCC(CO)(Cc2ccccc2F)C1", "note": "(centres undefined)", "activity change, negative = inhibition": "-0.525% (inactive)"},
      {"smiles": "O=C(O)C1Sc2[nH]c(=O)sc2C2c3ccc(O)cc3OC(=O)C12", "note": "(centres undefined)", "activity change, negative = inhibition": "-16.8% (inactive)"},
      {"smiles": "O=C(NC(NC(=S)Nc1c(Cl)cccc1Cl)C(Cl)(Cl)Cl)OCc1ccccc1", "note": "(centres undefined)", "activity change, negative = inhibition": "8.05% (inactive)"}
    ]}
  ]
}
